Calls of active or inactive are those of the source. Rule for the calls: active = hit-call score of the fitted dose curve at least 0.9, where 1 is the maximum; inactive = score below 0.9.
Columns and labels:
[1] = read-out: TIMP metallopeptidase inhibitor 1 (TIMP1), TIMP1 (gene 7076); assay: BSK_hDFCGF_TIMP1: BioMAP Diversity Plus: hDFCGF Assay for TIMP metallopeptidase inhibitor 1 (TIMP1) Biomarker Activity (AID 2283062); details: primary human foreskin fibroblasts; actives raise or lower the signal
Summary of the method: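 TIMP-1 measured by ELISA 24 h after chemical dosing of primary human skin fibroblasts, with gain or loss fitted relative to DMSO. Parallel SRB staining (560 nm) monitored overt cytotoxicity.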

[2] = read-out: Monokine induced gamma interferon (MIG), CXCL9 (gene 4283); assay: BSK_hDFCGF_MIG: BioMAP Diversity Plus: hDFCGF Assay for Monokine induced gamma interferon (MIG) Biomarker Activity (AID 2283063); details: primary human foreskin fibroblasts; actives raise or lower the signal
Summary of the method: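 Human primary foreskin fibroblasts in the hDFCGF system, exposed to test chemical for 24 h; MIG measured by ELISA. Bidirectional curve fitting against DMSO negative control as activity baseline.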

[3] = read-out: Matrix Metallopeptidase 1 (MMP1), MMP1 (gene 4312); assay: BSK_hDFCGF_MMP1: BioMAP Diversity Plus: hDFCGF Assay for Matrix Metallopeptidase 1 (MMP1) Biomarker Activity (AID 2283064); details: primary human foreskin fibroblasts; actives raise or lower the signal
Summary of the method: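 ELISA read-out of MMP1 from human foreskin fibroblasts (primary skin cells), 24 h post-dose. Gain or loss of signal was fitted bidirectionally versus DMSO negative control; cytotoxicity was checked by SRB in parallel cultures.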

[4] = read-out: Vascular cell adhesion molecule 1 (VCAM1), VCAM1 (gene 7412); assay: BSK_hDFCGF_VCAM1: BioMAP Diversity Plus: hDFCGF Assay for Vascular cell adhesion molecule 1 (VCAM1) Biomarker Activity (AID 2283065); details: primary human foreskin fibroblasts; actives raise or lower the signal
Summary of the method: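 ELISA readout of VCAM-1 on human dermal fibroblast primary cultures, 24 h after chemical exposure. Gain or loss of signal fitted in both directions against DMSO baseline.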

[5] = read-out: Intercellular Adhesion Molecule 1 (ICAM1), ICAM1 (gene 3383); assay: BSK_KF3CT_ICAM1: BioMAP Diversity Plus: KF3CT Assay for Intercellular Adhesion Molecule 1 (ICAM1) Biomarker Activity (AID 2283067); details: primary human keratinocytes with fibroblasts; actives raise or lower the signal
Summary of the method: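 Cell-surface ICAM-1 was measured by ELISA 24 h after dosing primary human skin keratinocytes co-cultured with fibroblasts. Parallel SRB staining tracked overt cytotoxicity. Gain or loss of signal was fitted relative to DMSO.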

[6] = read-out: Interferon-gamma inducible Protein 10 (IP10), CXCL10 (gene 3627); assay: BSK_KF3CT_IP10: BioMAP Diversity Plus: KF3CT Assay for Interferon-gamma inducible Protein 10 (IP10) Biomarker Activity (AID 2283068); details: primary human keratinocytes with fibroblasts; actives raise or lower the signal
Summary of the method: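 KF3CT co-culture (keratinocytes + foreskin fibroblasts), 24 h compound, IP-10 by ELISA; bidirectional fit vs DMSO baseline.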

[7] = BSK_KF3CT_SRB: Viability Assessment in the BioMAP Diversity Plus: KF3CT Assay (AID 2283069); details: primary human keratinocytes with fibroblasts;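 note: total protein by sulforhodamine B staining as a cytotoxicity measure; read 24 h after compound addition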
Summary of the method: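 SRB read-out at 560 nm (0.1% stain, TCA-fixed cells) gauges overt cytotoxicity in a human skin keratinocyte–fibroblast co-culture 24 h post-dosing. Signal change was fitted bidirectionally relative to DMSO control.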

[8] = read-out: Interleukin-1 alpha (IL1a), IL1A (gene 3552); assay: BSK_KF3CT_IL1a: BioMAP Diversity Plus: KF3CT Assay for Interleukin-1 alpha (IL1a) Biomarker Activity (AID 2283070); details: primary human keratinocytes with fibroblasts; actives raise or lower the signal
Summary of the method: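 Primary skin co-culture (keratinocytes, foreskin fibroblasts), 24 h exposure; ELISA for IL-1a; bidirectional curve fit vs DMSO.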

[9] = read-out: TIMP metallopeptidase inhibitor 2 (TIMP2), TIMP2 (gene 7077); assay: BSK_KF3CT_TIMP2: BioMAP Diversity Plus: KF3CT Assay for TIMP metallopeptidase inhibitor 2 (TIMP2) Biomarker Activity (AID 2283071); details: primary human keratinocytes with fibroblasts; actives raise or lower the signal
Summary of the method: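 Measurements come from ELISA detection of TIMP-2 at 24 hours in a dosed human keratinocyte and foreskin fibroblast co-culture. DMSO serves as negative control and baseline.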

[10] = read-out: Transforming growth factor beta 1 (TGFb1), TGFB1 (gene 7040); assay: BSK_KF3CT_TGFb1: BioMAP Diversity Plus: KF3CT Assay for Transforming growth factor beta 1 (TGFb1) Biomarker Activity (AID 2283072); details: primary human keratinocytes with fibroblasts; actives raise or lower the signal
Summary of the method: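 TGF-b1 ELISA on a 24 h dosed co-culture of human keratinocytes and foreskin fibroblasts; cytotoxicity tracked in parallel cultures by SRB staining.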

[11] = read-out: C-C motif chemokine 2 (Homo sapiens) (UniProt P13500); assay: BSK_KF3CT_MCP1: BioMAP Diversity Plus: KF3CT Assay for Monocyte Chemoattractant Protein 1 (MCP1/CCL2) Biomarker Activity (AID 2283073); details: primary human keratinocytes with fibroblasts; actives raise or lower the signal
Summary of the method: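 ELISA read-out of MCP-1, 24 h post-dose, in primary human skin keratinocytes co-cultured with fibroblasts. Parallel SRB staining monitors cytotoxicity; changes fitted both directions relative to DMSO.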

[12] = read-out: urokinase plasminogen activator (uPA), PLAU (gene 5328); assay: BSK_KF3CT_uPA: BioMAP Diversity Plus: KF3CT Assay for urokinase plasminogen activator (uPA) Biomarker Activity (AID 2283075); details: primary human keratinocytes with fibroblasts; actives raise or lower the signal
Summary of the method: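 Skin co-culture (keratinocytes + foreskin fibroblasts), human primary; 24 h post-dose; uPA by ELISA; gain/loss fit vs DMSO baseline.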

CD40, CD40 (gene 958) = assay: BSK_LPS_CD40: BioMAP Diversity Plus: LPS Assay for CD40 Biomarker Activity (AID 2283076); details: primary human HUVEC with PBMC; actives raise or lower the signal
Summary of the method: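 In the LPS system of human endothelial cells with peripheral blood mononuclear cells, CD40 levels were read by ELISA 24 h post-treatment. Signal changes in either direction were fitted against the DMSO baseline, with parallel SRB protein staining.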

[13] = read-out: E-selectin (Homo sapiens) (UniProt P16581); assay: BSK_LPS_Eselectin: BioMAP Diversity Plus: LPS Assay for Eselectin Biomarker Activity (AID 2283077); details: primary human HUVEC with PBMC; actives raise or lower the signal
Summary of the method: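 E-selectin ELISA on LPS-stimulated endothelial cell/PBMC co-cultures, read 24 h post-treatment; gains and losses fitted against DMSO. Parallel SRB staining (0.1% SRB after 10% TCA fixation, 560 nm) flags overt cytotoxicity.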

[14] = read-out: Interleukin-8 (IL8), CXCL8 (gene 3576); assay: BSK_LPS_IL8: BioMAP Diversity Plus: LPS Assay for Interleukin-8 (IL8) Biomarker Activity (AID 2283078); details: primary human HUVEC with PBMC; actives raise or lower the signal
Summary of the method: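 ELISA read-out of IL-8 after 24 h chemical treatment of LPS-activated endothelial/PBMC human primary co-cultures. Changes either up or down relative to DMSO; overt cytotoxicity checked by sulforhodamine B staining in parallel wells.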

[15] = BSK_LPS_SRB: Viability Assessment in the BioMAP Diversity Plus: LPS Assay (AID 2283079); details: primary human HUVEC with PBMC;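 note: total protein by sulforhodamine B absorbance as a cytotoxicity measure; measured one day after compound addition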
Summary of the method: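 SRB viability endpoint: cells fixed with 10% TCA, stained with 0.1% SRB, read at 560 nm, 24 h post-dose. HUVEC/PBMC co-culture; signal change in either direction scored relative to DMSO.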

[16] = read-out: Interleukin-1 alpha (IL1a), IL1A (gene 3552); assay: BSK_LPS_IL1a: BioMAP Diversity Plus: LPS Assay for Interleukin-1 alpha (IL1a) Biomarker Activity (AID 2283080); details: primary human HUVEC with PBMC; actives raise or lower the signal
Summary of the method: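 Readout is IL-1a level by ELISA, 24 h post-dose, fitted as gain or loss relative to DMSO. System: LPS-activated human primary co-culture of vascular endothelium and peripheral blood mononuclear cells, with parallel SRB total-protein cytotoxicity.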

[17] = read-out: Monocyte Chemoattractant Protein-1 (MCP1), CCL2 (gene 6347); assay: BSK_LPS_MCP1: BioMAP Diversity Plus: LPS Assay for Monocyte Chemoattractant Protein-1 (MCP1) Biomarker Activity (AID 2283081); details: primary human HUVEC with PBMC; actives raise or lower the signal;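 for AC50: secreted MCP-1 protein quantified by ELISA in culture supernatant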
Summary of the method: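 Secreted MCP-1 read by ELISA at 24 h post-dosing in an LPS-activated co-culture of endothelial cells with peripheral blood mononuclear cells. Fits run in both directions, DMSO as baseline; parallel SRB staining tracks overt cytotoxicity.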

[18] = read-out: Plasminogen activator inhibitor-1 (PAI1), SERPINE1 (gene 5054); assay: BSK_hDFCGF_PAI1: BioMAP Diversity Plus: hDFCGF Assay for Plasminogen activator inhibitor-1 (PAI1) Biomarker Activity (AID 2283066); details: primary human foreskin fibroblasts; actives raise or lower the signal
Summary of the method: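 Human skin fibroblast cultures receive chemical for 24 h before PAI-1 is measured by ELISA; signal changes are fitted bidirectionally against DMSO-treated wells.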

[19] = read-out: Matrix Metallopeptidase 9 (MMP9), MMP9 (gene 4318); assay: BSK_KF3CT_MMP9: BioMAP Diversity Plus: KF3CT Assay for Matrix Metallopeptidase 9 (MMP9) Biomarker Activity (AID 2283074); details: primary human keratinocytes with fibroblasts; actives raise or lower the signal;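 for AC50: MMP9 protein level quantified by ELISA in the co-culture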
Summary of the method: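 ELISA read-out of MMP-9 at 24 h post-dosing in a co-culture of human skin keratinocytes and foreskin fibroblasts. Gain or loss of signal was fitted in both directions against DMSO.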

Measured: AC50

E-selectin (Homo sapiens), sequence (P16581 whole entry, looked up): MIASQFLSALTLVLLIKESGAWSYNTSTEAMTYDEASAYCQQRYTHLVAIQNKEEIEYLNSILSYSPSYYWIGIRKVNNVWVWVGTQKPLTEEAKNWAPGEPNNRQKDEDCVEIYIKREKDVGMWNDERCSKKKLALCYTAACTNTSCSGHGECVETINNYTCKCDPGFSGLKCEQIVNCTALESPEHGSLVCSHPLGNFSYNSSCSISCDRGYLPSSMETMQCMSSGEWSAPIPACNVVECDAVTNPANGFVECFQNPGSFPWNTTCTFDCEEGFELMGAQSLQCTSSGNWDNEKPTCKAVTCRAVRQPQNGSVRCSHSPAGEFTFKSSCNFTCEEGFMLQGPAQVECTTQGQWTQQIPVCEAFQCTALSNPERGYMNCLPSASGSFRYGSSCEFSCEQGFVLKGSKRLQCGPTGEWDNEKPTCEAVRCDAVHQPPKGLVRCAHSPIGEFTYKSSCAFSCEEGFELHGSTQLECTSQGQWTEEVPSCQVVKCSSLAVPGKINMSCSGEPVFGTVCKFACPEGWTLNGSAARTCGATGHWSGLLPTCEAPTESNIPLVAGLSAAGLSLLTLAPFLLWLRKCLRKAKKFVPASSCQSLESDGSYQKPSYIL

COCCOCCOC
inactive: [1] | [2] | [3] | [4] | [5] | [6] | [7] | [8] | [9] | [10] | [11] | [12] | CD40, CD40 (gene 958) | [13] | [14] | [15] | [16] | [17]

Cc1ccc(N(C)C)cc1
inactive: [1] | [2] | [3] | [4] | [5] | [6] | [7] | [8] | [9] | [10] | [11] | [12] | [13] | [14] | [15] | [16] | [17]

C=CCc1ccc(O)c(OC)c1
inactive: [1] | [2] | [3] | [4] | [5] | [6] | [7] | [8] | [9] | [10] | [11] | [12] | CD40, CD40 (gene 958) | [13] | [14] | [16] | [17]

COc1ccc(S(=O)(=O)N2C(=O)[C@@](c3ccccc3OC)(N3C[C@H](O)C[C@H]3C(=O)N(C)C)c3cc(Cl)ccc32)c(OC)c1
active: [3] 4.5 µM | [14] 7.03 µM
inactive: [1] | [2] | [18] | [5] | [6] | [7] | [8] | [9] | [10] | [11] | [12] | [13] | [16] | [17]

CNC(=O)[C@H]1O[C@@H](n2cnc3c(NCc4cc(Cl)ccc4OCc4cc(C)no4)ncnc32)[C@H](O)[C@@H]1N
inactive: [1] | [2] | [3] | [5] | [6] | [7] | [8] | [9] | [10] | [11] | [19] | [12] | CD40, CD40 (gene 958) | [13] | [14] | [16] | [17]

CN1CCN(Cc2cc(-c3ccc4[nH]c(=O)oc4c3)co2)[C@@H](c2ccc(F)cc2)C1
inactive: [1] | [2] | [3] | [4] | [5] | [6] | [7] | [8] | [9] | [10] | [11] | [12] | CD40, CD40 (gene 958) | [13] | [14] | [16]
active: [19] 17.6 µM | [15] 25.9 µM | [17] 22.5 µM

FC(F)(F)C(F)(F)C(F)(F)C(F)(F)C(F)(F)C(F)(F)CCI
inactive: [1] | [2] | [3] | [5] | [6] | [7] | [8] | [9] | [10] | [11] | [19] | [12] | [13] | [14] | [15] | [16] | [17]

Cc1ccc(C(C)C)c(O)c1
inactive: [1] | [2] | [3] | [18] | [5] | [6] | [7] | [8] | [9] | [10] | [11] | [19] | [12] | [13] | [14] | [15] | [16] | [17]
